In PubChem BioAssay AID485364 (National Center for Advancing Translational Sciences (NCATS), 2010):
The campaign covered roughly 360,000 compounds. About 11,000 (3.1%) were called active. Inconclusive results (about 4%) are left out. Shown is part of a subset that was picked to be rich in actives. Values without a mark were called inactive. Calls follow the shape of the dose curve; as a rule, active = well fitted inhibition curve with a large enough effect; inconclusive = small, poorly fitted or top-dose-only effect; inactive = no such curve, though single readings can be large or run the other way.

target: Schistosoma mansoni thioredoxin glutathione reductase (TGR) (UniProt Q962Y6); assay: qHTS Assay for the Inhibitors of Schistosoma Mansoni Peroxiredoxins; details: purified TGR, DTNB reduction, TNB absorbance 405 nm; series mostly up to 114 µM; activity change, negative = inhibition: at the top concentration; also: nearly all actives have a fitted effect of over 60% in size
How it was run: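 Kinetic colorimetric format: TGR-catalysed, NADPH-driven DTNB reduction monitored via TNB absorbance. Enzyme dispensed at 20 nM; compound exposure 15 min at room temperature before reaction start.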
% is scaled to controls: 0 for no effect and ±100 for the full control effect; potency is read from the fitted curve at half-maximal effect.

Row | Structure (SMILES) | activity change, negative = inhibition | Potency
1 | Cc1ccc(N2C(=O)CC(N3CCSCC3)C2=O)c(C)c1 (centres undefined) | – | 50.1 µM (active)
2 | Cc1ccccc1CN1C[C@@H]2C[C@@H](c3cn(C)nc3-c3ccccc3)N3CCC[C@@]23C1=O | – | 7.94 µM (active)
3 | O=S(=O)(c1ccc(SCc2ccccc2)nc1)N1CCCCCC1 | -23.4% | –
4 | O=C(Nc1ccccc1Cl)N1CCC(CN2CCCC2)CC1 | -14.6% | –
5 | COc1ccc(OC)c(C(c2nnnn2C(C)(C)C)N2CCc3ccccc3C2)c1 (centres undefined) | 9.36% | –
6 | O=C(NC(=S)Nc1ccc(Cl)c(C(=O)O)c1)c1cncc(Br)c1 | – | 12.6 µM (active)
7 | CCOc1cccc(-c2nn3c(-c4ccccn4)nnc3s2)c1 | 0% | –
8 | CCCC(=O)Nc1ccc(NC(=O)c2sc3ccccc3c2Cl)cc1 | -17.3% | –
9 | CCc1ccc(NC(=O)Cn2c(=O)n(CCC(=O)NCc3ccc4c(c3)OCO4)c(=O)c3ccccc32)cc1 | 0.572% | –
10 | COc1ccccc1CNc1nc2ccc(Cl)cc2n2cnnc12 | -0.742% | –
11 | COc1ccccc1CN1CCNC(=O)C1CC(=O)N(C)CC1CCOCC1 (centres undefined) | – | 50.1 µM (active)
12 | Cc1cn(C)c(CC(=O)NCc2ccccc2)c1C(=O)O | 6.43% | –
13 | CCOC(=O)C1CCN(c2nc3c(S(=O)(=O)c4ccc(CC)cc4)nnn3c3ccc(Cl)cc23)CC1 | 2.89% | –
14 | Cc1[nH]c2ccccc2c1C(c1ccccc1)c1cccs1 (centres undefined) | -3.83% | –
15 | O=C(Nc1cccc([N+](=O)[O-])c1)c1ccc2c(c1)OCO2 | 2.85% | –
16 | CC1=C(C(=O)Nc2ccccc2)C(c2ccc(C)cc2)n2nc(SCc3ccccc3C)nc2N1 (centres undefined) | 4.56% | –
17 | COc1cccc(N(CC(=O)NCCSc2ccccn2)S(C)(=O)=O)c1 | 0.808% | –
18 | CCc1ccc(C(=O)CC2(O)C(=O)N(CCc3ccccc3)c3ccc(Br)cc32)cc1 (centres undefined) | 6.62% | –
19 | CCNC(=O)c1cc2n(n1)CCCN(Cc1ccc(C)cc1)C2=O | 0.153% | –
20 | CCCn1c2ccccc2c2cnn(CC(=O)NCC3CCN(Cc4ccc(C)cc4)CC3)c(=O)c21 | -1.8% | –
21 | CCN(CC)c1ccc(NC(=O)CN2CCN(CC(=O)Nc3ccc(Cl)cc3)CC2)cc1 | 0.407% | –
22 | O=C(CCS(=O)(=O)c1ccccc1Cl)Nc1ccc(S(=O)(=O)Nc2ncccn2)cc1 | – | 14.1 µM (active)
23 | O=C(NCCc1csc(-c2ccc(C(F)(F)F)cc2)n1)C(=O)Nc1ccc(F)c(Cl)c1 | 5.45% | –
24 | COc1ccc(CCNC(=O)c2nn(C)c3c2CSc2ccccc2-3)cc1OC | 5.29% | –
25 | CSc1nc(-c2ccco2)nn1C(=O)c1ccccc1Cl | – | 7.08 µM (active)
26 | Cn1nnnc1SCCCNCc1cccc(OCc2ccc(Cl)cc2)c1 | -0.443% | –
27 | O=C(C1CCN(Cc2ccc(Cl)cc2)CC1)N1CCN(Cc2ccc3c(c2)OCO3)CC1 | -1.17% | –
28 | COc1ccc(N/C=C(\C2OC(=O)c3ccccc32)[N+](=O)[O-])cc1 (centres undefined) | -2.72% | –
29 | COc1ccc(-c2nc(C)c(CCNC(=O)c3ccc(C(F)(F)F)cc3)s2)cc1OC | 3.68% | –
